Test results: paper PMC12820563, “FoxP3 forms a head-to-head dimer in vivo and stabilizes its multimerization on adjacent microsatellites”
Over roughly 16,000 sequences, “rpm ratio (pull-down/input)” has its median near 0.5; the highest 2% begin near 5.5. For the sample, the highest values were picked, then their nearest neighbours and some sequences at random.

target: T1, MBP-FoxP3dN (Mus musculus, UniProt Q99JB6 188-423); experiment: PD-seq (MBP pull-down with sequencing); 20 mM Tris-HCl pH 7.5, 100 mM NaCl, 1.5 mM MgCl2, 0.4 uM protein, 0.1 uM dsDNA library, 30 min, room temperature, amylose pull-down; high values mean tight binding; conditions: protein: recombinant; tags: His6-MBP; chain copies: 2; dsDNA, one strand shown
T1 sequence: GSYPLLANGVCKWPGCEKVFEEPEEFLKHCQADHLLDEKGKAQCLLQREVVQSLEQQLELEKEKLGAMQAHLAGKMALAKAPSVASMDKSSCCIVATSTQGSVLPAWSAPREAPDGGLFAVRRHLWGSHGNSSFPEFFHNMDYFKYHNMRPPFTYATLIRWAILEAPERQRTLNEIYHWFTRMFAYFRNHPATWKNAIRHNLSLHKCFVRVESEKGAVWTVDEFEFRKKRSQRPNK
Outline: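 The N-terminus-lacking fragment of mouse FoxP3 or FoxP1 carried a His6-MBP tag and was expressed in E. coli. At 0.4 µM it was incubated with 0.1 µM Klenow-filled degenerate double-stranded DNA library for 30 min at room temperature in Tris pH 7.5 buffer with NaCl and MgCl2, and complexes were caught on amylose resin, washed three times, released with proteinase K, PCR-barcoded and Illumina-sequenced. Binding is reads-per-million enrichment of pull-down over input with replicates pooled.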

Row | Sequence | binding signal
1 | GATGATTGTTCTCCCAGCTGATGAATTCGAACTTTCGAGTAAACAAATTTTCCTAATCTTTCTGTTCAAGCGCCATCTAC | 0.271 RPM ratio (pull-down/input)
2 | GATGATTGTTCTCCCAGCTGATGAATTCAGCCACTCGAGTAAACAAATTTTCCTAATCTTTCTGTTCAAGCGCCATCTAC | 5.07 RPM ratio (pull-down/input)
3 | GATGATTGTTCTCCCAGCTGATGAATTTGCTTGTTCGAGTAAACAAATTTTCCTAATCTTTCTGTTCAAGCGCCATCTAC | 6.99 RPM ratio (pull-down/input)
4 | GATGATTGTTCTCCCAGCTGATGAATTTCTATACTCGAGTAAACAAATTTTCCTAATCTTTCTGTTCAAGCGCCATCTAC | 0.435 RPM ratio (pull-down/input)
5 | GATGATTGTTCTCCCAGCTGATGAATTCTTTTTATCGAGTAAACAAATTTTCCTAATCTTTCTGTTCAAGCGCCATCTAC | 0.332 RPM ratio (pull-down/input)
6 | GATGATTGTTCTCCCAGCTGATGAATTGGGGGCATCGAGTAAACAAATTTTCCTAATCTTTCTGTTCAAGCGCCATCTAC | 0.87 RPM ratio (pull-down/input)
7 | GATGATTGTTCTCCCAGCTGATGAATTTTGTTATTCGAGTAAACAAATTTTCCTAATCTTTCTGTTCAAGCGCCATCTAC | 7.33 RPM ratio (pull-down/input)
8 | GATGATTGTTCTCCCAGCTGATGAATTGTGCAATTCGAGTAAACAAATTTTCCTAATCTTTCTGTTCAAGCGCCATCTAC | 6.39 RPM ratio (pull-down/input)
9 | GATGATTGTTCTCCCAGCTGATGAATTTGTTGCTTCGAGTAAACAAATTTTCCTAATCTTTCTGTTCAAGCGCCATCTAC | 6.86 RPM ratio (pull-down/input)
10 | GATGATTGTTCTCCCAGCTGATGAATTGTAGACATCGAGTAAACAAATTTTCCTAATCTTTCTGTTCAAGCGCCATCTAC | 0.874 RPM ratio (pull-down/input)
11 | GATGATTGTTCTCCCAGCTGATGAATTCGCATTTTCGAGTAAACAAATTTTCCTAATCTTTCTGTTCAAGCGCCATCTAC | 4.25 RPM ratio (pull-down/input)
12 | GATGATTGTTCTCCCAGCTGATGAATTGAAGTCTTCGAGTAAACAAATTTTCCTAATCTTTCTGTTCAAGCGCCATCTAC | 0.312 RPM ratio (pull-down/input)
13 | GATGATTGTTCTCCCAGCTGATGAATTAGTTTACTCGAGTAAACAAATTTTCCTAATCTTTCTGTTCAAGCGCCATCTAC | 5.83 RPM ratio (pull-down/input)
14 | GATGATTGTTCTCCCAGCTGATGAATTGTCATCCTCGAGTAAACAAATTTTCCTAATCTTTCTGTTCAAGCGCCATCTAC | 0.941 RPM ratio (pull-down/input)
15 | GATGATTGTTCTCCCAGCTGATGAATTATCGGTCTCGAGTAAACAAATTTTCCTAATCTTTCTGTTCAAGCGCCATCTAC | 0.382 RPM ratio (pull-down/input)
16 | GATGATTGTTCTCCCAGCTGATGAATTAGTAAACTCGAGTAAACAAATTTTCCTAATCTTTCTGTTCAAGCGCCATCTAC | 1.08 RPM ratio (pull-down/input)
17 | GATGATTGTTCTCCCAGCTGATGAATTGATCGACTCGAGTAAACAAATTTTCCTAATCTTTCTGTTCAAGCGCCATCTAC | 0.33 RPM ratio (pull-down/input)
18 | GATGATTGTTCTCCCAGCTGATGAATTTTGATGTTCGAGTAAACAAATTTTCCTAATCTTTCTGTTCAAGCGCCATCTAC | 3.91 RPM ratio (pull-down/input)
